Sampled rows, rich in hits. Any-hit rate of the full collection: about 19%.
HepG2 tox = HepG2 cytotoxicity, counter-screen for TGF-b inhibitors. HepG2 CAGA-GFP viability, ATP luminescence, 18 h. Potency, µM (series often up to 46.1 µM), without a hit: top-dose activity change, negative = cytotoxicity, most hits filed as cytotoxic. actives 0.76% (n = 410,000). AID 588856; note: potency is the fitted concentration of half-maximal effect
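CellTiter-Glo luminescence gave cytotoxicity after 18 hours at 37 degrees C. The cells were HepG2 CAGA-GFP in 1% FBS DMEM, stimulated with 500 pg/mL TGF-beta after compound addition. %Activity was normalised to no-cell wells (complete cell-killing) and DMSO (no toxicity), and curves were fitted and classified.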
TDP1 cell noCPT = qHTS for Inhibitors of human tyrosyl-DNA phosphodiesterase 1 (TDP1): qHTS in cells in absence of CPT; DT40 Tdp1-/- hTDP1 cells, no CPT, ATP luminescence, 48 h; Potency, µM (titrated, usually from 46.2 µM), inactives show at the highest dose activity change, negative = growth inhibition, most hits filed as inhibitors; actives 15% (n = 420,000); note: potency is the fitted concentration of half-maximal effect; % is set by controls: 0 for no effect and ±100 for the full control effect; nearly all actives have a fitted effect of over 55% in size
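Luminescent ATP content (CellTiter-Glo) served as the growth readout. Knockout chicken DT40 cells expressing human TDP1 were exposed to compounds without camptothecin for a minimum 48 hr at 37 °C.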
TGFb SMAD3 inh = inhibitors of TGF-b signaling | AID 588855 | actives 1.2% (n = 410,000) | Potency, µM (top dose mostly 46.1 µM), without a hit: at the top dose activity, negative = inhibition, hits mostly inhibitors | HepG2 CAGA-GFP TGF-b/SMAD3 reporter, GFP fluorescence, 18 h; TGF-beta stimulated, 500 pg/mL final; note: potency is the fitted concentration of half-maximal effect; % is set by controls: 0 for no effect and ±100 for the full control effect; nearly all actives have a fitted effect of over 65% in size
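Inhibition of TGF-beta-driven CAGA-GFP reporter expression in HEPG2 cells is measured by cellular GFP fluorescence after 18 h stimulation with 500 pg/mL recombinant TGF-beta in 1% FBS medium at 37 degrees C.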
S-ASM inh = human S-ASM enzyme inhibition | placental ASM, HMU-PC fluorogenic substrate, 60 min | Potency, µM (highest dose often 57.5 µM), without a hit: at the highest dose activity change, negative = inhibition, actives largely listed as inhibitors | actives 0.006% (n = 340,000) | AID 504937; note: potency is the fitted concentration of half-maximal effect
Target sequence (P17405 47-631 limits assumed): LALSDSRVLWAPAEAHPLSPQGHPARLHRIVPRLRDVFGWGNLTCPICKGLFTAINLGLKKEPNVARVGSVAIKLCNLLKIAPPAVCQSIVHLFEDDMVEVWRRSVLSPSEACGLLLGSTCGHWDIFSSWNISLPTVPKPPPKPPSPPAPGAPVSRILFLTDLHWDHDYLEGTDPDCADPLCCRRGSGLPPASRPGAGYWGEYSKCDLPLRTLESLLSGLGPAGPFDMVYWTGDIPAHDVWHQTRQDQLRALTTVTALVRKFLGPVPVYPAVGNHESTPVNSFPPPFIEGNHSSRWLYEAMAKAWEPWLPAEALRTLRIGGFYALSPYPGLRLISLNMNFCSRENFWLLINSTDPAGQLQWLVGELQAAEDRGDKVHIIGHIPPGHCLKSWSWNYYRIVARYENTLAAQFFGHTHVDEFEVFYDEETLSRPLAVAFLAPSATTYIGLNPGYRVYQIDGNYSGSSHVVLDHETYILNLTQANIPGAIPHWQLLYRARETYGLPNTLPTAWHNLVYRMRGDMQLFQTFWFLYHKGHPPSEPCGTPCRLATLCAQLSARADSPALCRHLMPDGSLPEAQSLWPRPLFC
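qHTS format. ASM enzyme prepared from human placenta hydrolyses the fluorogenic substrate HMU-PC0 (9 uM final) over 60 min at 37 °C after a 10 min compound preincubation.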
IL1B secr inh = blocks inflammasome-driven IL-1 beta release; THP-1 LPS/ATP IL-1B secretion, AlphaLISA, 16 h; active compounds read low; activity change, % at 57.5 µM; actives 4.7% (n = 360,000); AID 743279; in the data active = activity change below about -50%; inconclusive = mostly about -30% to -49%; note: % is set by controls: 0 for no effect and ±100 for the full control effect
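Secreted IL-1B measured by AlphaLISA bead assay after 16 h compound exposure of THP-1 cells; compounds (final up to 57.5 uM) added 1 h before LPS (250 ng/mL) and ATP (1.25 mM) stimulation; lower signal means less secretion.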
TDP1 cell CPT = DT40-hTDP1 cell growth loss with CPT | chicken DT40 Tdp1-/-;hTDP1 cells + 20 nM CPT, ATP luminescence, 48 h | Potency, µM (top dose mostly 46.2 µM), inactives show at the top dose activity change, negative = growth inhibition, actives largely listed as inhibitors | actives 12% (n = 420,000) | AID 686979; note: potency is the fitted concentration of half-maximal effect; % is set by controls: 0 for no effect and ±100 for the full control effect; nearly all actives have a fitted effect of over 55% in size
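Chicken DT40 Tdp1-/- cells complemented with human TDP1, 400 cells/well, exposed to compounds plus 20 nM camptothecin for at least 48 h at 37 C; viability read as ATP content by CellTiter-Glo luminescence.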
Numbers without * were called inactive; i = inactive; ? = inconclusive; / = no result given. Unless noted, calls come from the whole dose curve; as a rule, active = well fitted curve in the direction sought with a large enough effect; inconclusive = small, poorly fitted or top-dose-only effect, or another doubt; inactive = no such curve, though single readings can be large; an effect the other way counts as inactive or inconclusive.

SMILES | HepG2 tox | TDP1 cell noCPT | TGFb SMAD3 inh | S-ASM inh | IL1B secr inh | TDP1 cell CPT
COc1ccc(CNc2ccc3cc(S(=O)(=O)N4CCCCC4)ccc3n2)cc1 | -20% | 18µM* | -23% | / | / | ?
COCCn1c(SCC(=O)Nc2ccc(OC)c(S(N)(=O)=O)c2)nc2ccccc21 | -10% | ? | 1% | 2% | 60 | 16µM*
O=C(CCSc1nc(-c2ccco2)cc(C(F)(F)F)n1)NCc1cccs1 | -10% | ? | ? | -4% | -9 | 16µM*
O=C(CN1C(=O)NC2(CCc3ccccc32)C1=O)c1ccc(Br)s1 (stereo not drawn) | -12% | 8% | -7% | -1% | -1 | 3%
CCOc1ccc(NC(=O)CSc2nc3ccccc3c(=O)n2CCC(=O)NC2CCCCC2)cc1 | -3% | -8% | -7% | / | / | -14%
Cc1cc(-c2nnc(SCC(=O)Nc3nccs3)o2)no1 | -11% | 19% | -10% | -3% | -8 | 0%
CNC(=O)c1ccc(-c2sc3nc(N4CCOCC4)c4c(c3c2N)CC(C)(C)OC4)o1 | -5% | 18µM* | 11% | i | 129 | 21µM*
COc1cc(C2OC(=O)c3ccccc3S2)cc(OC)c1OC (stereo not drawn) | 14% | -20% | 8% | 3% | 4 | 1%
CCN(CCCNC(=O)c1cc2cc3ccc(OC)cc3nc2s1)c1ccccc1 | -20% | 21µM* | 0% | / | / | 16µM*
O=c1oc2ccc(Br)cc2cc1S(=O)(=O)c1ccc(F)cc1 | -3% | -112% | ? | -3% | -78* | -4%
COc1ccc(-c2noc(CSc3nnc(CCc4ccccc4)n3-c3ccccc3)n2)cc1OC | -23% | 16µM* | -13% | -15% | -10 | 15µM*
Cc1c(-c2ccc(Cl)cc2)noc1C1CCN(CCc2ccccc2)CC1 | / | 15µM* | / | / | / | ?
Cc1cccc(Cn2cc(C(=O)c3ccccc3)c(=O)c3cc4c(cc32)OCO4)c1 | 0% | ? | 0% | / | / | ?
CC1(C(=O)NCc2cccs2)Cc2c(-c3ccc(C(N)=O)cc3)ccnc2O1 (stereo not drawn) | 1% | 3.3µM* | 24% | / | 43 | 2.6µM*
CC(C)N(C(=S)Nc1cccc(C(F)(F)F)c1)C(C)c1ccccn1 (stereo not drawn) | -21% | ? | -24% | 5% | -91* | -9%
Cc1ccc(C2NNC(=O)C2NC(=O)c2ccccc2)cc1 (stereo not drawn) | 0% | -5% | -12% | 4% | -7 | -11%
CCOc1ccc(CCNC(=O)Cn2nnc(-c3ccccc3Cl)n2)cc1OCC | -4% | -27% | 15% | / | / | -24%
Cc1c(C)c(C)c(S(=O)(=O)n2[nH]c(=O)c(CCO)c2C)c(C)c1C | 2% | ? | 0% | 2% | -10 | 3%
COC(=O)c1ccc(/C=N\N2CCN(c3ccccc3)CC2)cc1 | -29% | -7% | 7% | 0% | 23 | 3%
Cc1cccc(-n2c(=O)c3c(c4cc(C)ccc4n3C)n(CC(=O)NCCC3=CCCCC3)c2=O)c1 | -2% | ? | -3% | / | / | ?
CC(C)Oc1ccc(C(=O)N(Cc2ccco2)Cc2cccs2)cc1 | -33% | ? | -10% | / | / | ?
CC1CN(S(=O)(=O)c2cccc(C(=O)NCCC3=CCCCC3)c2)CC(C)O1 (stereo not drawn) | -5% | 21µM* | ? | -3% | 3 | 12µM*
CC1Cc2ccccc2N1C(=O)c1ccc(N2CCCC2)c([N+](=O)[O-])c1 (stereo not drawn) | -40% | ? | -25% | -19% | -82* | ?
COc1ccc(C(=O)CCC(=O)N2CCN(c3ccccc3)CC2)cc1 | -1% | ? | 21% | -5% | -15 | 16µM*
CC(C)N1CCN(Cc2cccc(-c3ccco3)c2)CC1CCO (stereo not drawn) | -8% | -20% | -9% | -1% | 13 | 9%
Cc1ccccc1NC(=O)CSc1ccc(-c2ccccn2)nn1 | 0% | ? | ? | -1% | -9 | ?
CC1(Cc2ccccc2Cl)C(=O)Nc2c(Cl)cccc21 (stereo not drawn) | 0% | ? | 0% | / | -25 | 29µM*
Cc1ccc(Nc2nnc(SCC(=O)c3c(N)n(C4CC4)c(=O)[nH]c3=O)s2)cc1C | -20% | ? | ? | -11% | -5 | 21µM*
Cc1cccc(N2CCN(C(=S)Nc3ccc4nc(N5CCN(C)CC5)cc(C)c4c3)CC2C)c1 (stereo not drawn) | 10µM* | 21µM* | ? | 18% | -72* | ?

Source: PubChem BioAssay (National Center for Advancing Translational Sciences (NCATS))
